Results reported in PubChem BioAssay (NCI).
Where “and” joins values, the source holds several entries; their conditions need not be identical. Equal values may be shown once. About 83,000 compounds went through this panel and 20% of them were active in at least one assay; those are over-represented in the sample as a whole.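 Cell lines were cultured in 96-well plates, exposed to a single compound concentration, and assessed for percent growth 48 hours later.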 Calls of active or inactive are those of the source. How the source made its calls: active means growth percent below 10; inactive means the rest.

Each molecule was assayed on HL-60(TB) leukemia (assay: NCI-60 one-dose screen, 48 h (100 = growth as untreated, 0 = no growth, -100 = all killed)). Details: 10 µM unless noted.

| SMILES | growth |
| --- | --- |
| CN(C)CCOc1ccc(C(=O)C2[C@H](c3ccc(Cl)cc3)[C@@H](c3ccccc3)NC23C(=O)Nc2ccc(Cl)cc23)cc1 (stereo partly specified) | -75.6% (active) |
| O=C(Nc1nc2ccccc2s1)Nc1ccccc1Cl | 97.4% (inactive) |
| Cc1[nH]nc2ccc3nc(-c4cnn(CCO)c4)c4c(c3c12)CCCC4 | 36.9% (inactive) |
| Brc1ccc(/C=N/Nc2ncnc3sc4c(c23)CCN(Cc2ccccc2)C4)cc1 | 19.9% (inactive) |
| N#Cc1ccc(/C=N/NC(=O)c2[nH]c3ccc(Br)cc3c2-c2ccccc2)o1 | -25.1% (active) |
| OCCn1cc(-c2nc3ccc4[nH]ncc4c3c3c2CCCC3)cn1 | 45.2% (inactive) |
| Cc1ccc2sc3c(c2c1)Oc1nc[nH]c(=O)c1C3c1cccc(F)c1 (stereo unspecified) | 99.3% (inactive) |
| CCOc1ccc2ncc(C#Cc3cncc(C(=O)Nc4ccc(CN5CCN(C)CC5)c(C(F)(F)F)c4)c3)n2n1 | 1.2% (active) |
| c1n[nH]cc1-c1nc2ccc3[nH]ncc3c2c2c1CC1(CC2)COC1 | 29.1% (inactive) |
| CCOC(=O)c1ccc(NC(=S)NC(=O)c2cccc(NC(=O)c3ccc(C)cc3)c2)cc1 | 102% (inactive) |
| COc1cccc(COc2ccc(NC(=O)Nc3ccc(Cl)c(C(F)(F)F)c3)cc2)c1 | 17.8% (inactive) |
| COC1=C[C@]23CCC(=O)N2CCc2cc4c(cc2[C@@H]3[C@@H]1OC(=O)CCCC(C)C)OCO4 | 7.81% (active) |
| COc1csc(/C=N/NC(=O)c2[nH]c3ccc(Br)cc3c2-c2ccccc2)c1 | -42.8% (active) |
| CC1CCc2c(sc3nc(SCC(=O)c4cccc(Br)c4)n(-c4ccccc4)c(=O)c23)C1 (stereo unspecified) | 64.7% (inactive) |
| O=C1CC(c2ccc(I)cc2)OC2C=Cc3ccccc3C12 (stereo unspecified) | 89% (inactive) |
| CS(=O)(=O)Nc1cc(-c2ccc3ncnc(Nc4ccc(OCc5cccnc5)c(Cl)c4)c3c2)cnc1Cl | -59.5% (active) |
| O=C(CSc1nnc(-c2ccc(-c3nc4ccc(Cl)cc4[nH]3)cc2)o1)Nc1ccc(Cl)cc1 | 4.27% (active) |
| O=C(Cn1nc(-c2ccccc2)ccc1=O)NN1C(=O)c2ccccc2C1=O | 101% (inactive) |

| SMILES | growth |
| --- | --- |
| O=C(Nc1cccc(-c2cn(-c3ccc4oc(=O)ccc4c3)nn2)c1)Nc1cc(C(F)(F)F)cc(C(F)(F)F)c1 | 34.3% (inactive) |
| CN(C)CCOc1ccc(C(=O)C2[C@H](c3ccc(Cl)cc3)[C@@H](c3ccccc3)NC23C(=O)Nc2ccccc23)cc1 (stereo partly specified) | 35.1% (inactive) |
| COc1ccc(-c2ccnc(SCc3cc4cc(OC)ccc4[nH]c3=O)n2)cc1 | -8.43% (active) |
| N#Cc1c(-c2ccc(Br)cc2)nc2n[nH]c(-c3ccc(Br)cc3)c2c1-c1ccc(F)cc1 | 80.4% (inactive) |
| Cc1ccc(/C(CSc2nnc(-c3c[nH]c4ccccc34)n2-c2ccccc2)=N/O)cc1 | -13.8% (active) |
| O=C(N/N=C/c1ccc(Cl)o1)c1[nH]c2ccc(Br)cc2c1-c1ccccc1 | -42.4% (active) |
| COc1cncc(-c2ccc3ncnc(N4CCc5ccc(Cl)cc54)c3c2)c1 | -33.4% (active) |
| CCOC(=O)c1ccc(NC(=S)NC(=O)c2ccc(NC(=O)C(C)C)cc2OC)cc1 | 46.3% (inactive) |
| O=[N+]([O-])c1cccc(-c2nnc3c(/C=C/c4ccc(F)cc4)nc4ccccc4n23)c1 | 92.7% (inactive) |
| O=S(=O)(c1nc(-c2ccc(Br)cc2)oc1-c1ccc(Cl)cc1)N1CCCC(O)C1 (stereo unspecified) | 31.4% (inactive) |
| CC(=O)Nc1ccc(-n2cnc3ccc(-c4ccc(O)cc4)cc32)cc1 | 38.2% (inactive) |
| Cn1cc(-c2cc(N)n3nc(-c4c[nH]c5ccc(Br)cc45)cc3n2)c2cccnc21 | -49.9% (active) |
| Cn1cc(-c2cc3nc(-c4cn(C)c5ncccc45)cc(N)n3n2)c2cc(F)ccc21 | 7.11% (active) |
| COc1cccc(O)c1/C=C1\SCc2cc3c(OC)cccc3[o+]c21 | 100% (inactive) |
| CCCCCCCCOc1cccc(S(=O)(=O)Nc2ccc(C)cc2C(=O)O)c1 | 101% (inactive) |
| CSc1ccc(OCc2nc3ccccc3n2-c2cccc(NS(C)(=O)=O)c2)cc1 | 115% (inactive) and 105% (inactive) |
| O=C(c1ccc(O)cc1)C1[C@H](c2ccc(Cl)cc2)[C@@H](c2ccccc2)NC12C(=O)Nc1ccc(Br)cc12 (stereo partly specified) | -33.9% (active) |
| O=C(N=Nc1c(O)[nH]c2ccc(Br)cc12)c1ccc2nc(-c3ccccc3)[nH]c2c1 | 30.9% (inactive) |
